Rows were chosen to be rich in hits. Some 3.5% of all compounds tested hit in one or more screens of this group.
KDM4E inh: qHTS Assay for Inhibitors of Human Jumonji Domain Containing 2E (JMJD2E). Lysine-specific demethylase 4E (Homo sapiens), B2RXH2. JMJD2E catalytic domain, FDH-coupled NADH fluorescence (FDH is formaldehyde dehydrogenase). Potency, µM (top dose mostly 57.1 µM), actives largely listed as inhibitors. hit rate 1.6% among 230,000. AID 2147, 2009; active = well fitted inhibition curve with a large enough effect, not every such curve was filed as active; inconclusive = small, poorly fitted or top-dose-only effect, or another doubt; inactive = no such curve, though single readings can be large or run the other way; also: nearly all actives have a fitted effect of over 50% in size
Target sequence (B2RXH2 1-337 limits assumed): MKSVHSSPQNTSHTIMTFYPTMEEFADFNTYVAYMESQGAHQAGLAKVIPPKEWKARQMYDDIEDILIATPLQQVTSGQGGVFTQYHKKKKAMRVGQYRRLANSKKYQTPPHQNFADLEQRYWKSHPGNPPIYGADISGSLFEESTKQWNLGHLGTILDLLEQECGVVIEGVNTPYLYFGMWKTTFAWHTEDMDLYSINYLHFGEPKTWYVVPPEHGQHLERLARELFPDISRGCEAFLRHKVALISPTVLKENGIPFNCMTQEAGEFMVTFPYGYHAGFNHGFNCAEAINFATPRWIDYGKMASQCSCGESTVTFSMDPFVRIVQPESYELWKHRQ
TexasRed fluor: Total Fluorescence Counterscreen for Inhibitors of the Interaction of Thyroid Hormone Receptor and Steroid Receptor Coregulator 2; TRb/SRC2 Texas Red total fluorescence interference; Potency, µM (series often up to 106 µM); hit rate 0.29% among 280,000; AID 1479, 2009; active = well fitted curve in either direction with a large enough effect; inconclusive = small, poorly fitted or top-dose-only effect
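Human TRβ ligand-binding domain (0.6 uM) and Texas Red SRC2 peptide (20 nM) in Tris buffer with 1 uM T3 and 5% DMSO were incubated with pinned compound for 5 hr at ambient temperature. Total fluorescence was computed as S + 2P (555/632 nm).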
Tau fibril ThT: qHTS for Inhibitors of Tau Fibril Formation, Thioflavin T Binding | recombinant tau K18 P301L, heparin-induced fibrillization, ThT fluorescence | Potency, µM (doses to about 57.4 µM), usual class: inhibitors | hit rate 2.1% among 270,000; also: nearly all actives have a fitted effect of over 55% in size
Target sequence (P10636 561-689 P618L limits assumed): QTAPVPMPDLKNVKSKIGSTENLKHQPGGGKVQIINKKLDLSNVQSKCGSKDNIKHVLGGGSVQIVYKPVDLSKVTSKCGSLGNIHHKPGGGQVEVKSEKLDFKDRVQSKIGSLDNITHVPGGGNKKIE
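Heparin-induced fibrillization of the P301L-mutant K18 repeat-domain fragment of human tau was followed by ThT binding in quantitative high-throughput format.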
Tau fibril FP: qHTS for Inhibitors of Tau Fibril Formation, Fluorescence Polarization | K18 P301L tau heparin fibrillization, Alexa594 FP, 6 h | Potency, µM (top dose mostly 57.7 µM), actives largely listed as inhibitors | AID 1468, 2008 | hit rate 0.39% among 280,000; also: nearly all actives have a fitted effect of over 55% in size
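Quantitative HTS format: compounds meet 15 uM recombinant K18 P301L tau and Alexa 594-tau tracer in 100 mM sodium acetate pH 7; 20 uM heparin triggers fibrillization at 37 C over 6 hr; FP gives the signal.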
TRb SRC2 PPI: qHTS for Inhibitors of the Interaction of Thyroid Hormone Receptor and Steroid Receptor Coregulator 2. TRbeta-SRC2 peptide binding, fluorescence polarization; receptor liganded with 1 µM T3. Potency, µM (highest dose often 106 µM), most hits filed as inhibitors. hit rate 0.065% among 280,000. AID 1469, 2008; also: nearly all actives have a fitted effect of over 50% in size
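Decrease in fluorescence polarization of 20 nM Texas Red SRC2 coactivator peptide flagged inhibition of its binding to 0.6 uM TRb LBD; 1 uM T3 included, incubation 5 hr, ex 555/em 632 nm.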
Tau fluor cs: Counterscreen qHTS for Inhibitors of Tau Fibril Formation, Fluorescence Polarization; tau K18 P301L Alexa594 fluorescence, heparin fibrillization; Potency, µM (series often up to 57.7 µM); hit rate 0.93% among 280,000; AID 1463, 2008; also: nearly all actives have a fitted effect of over 55% in size
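Human tau K18 P301L (15 uM unlabeled, 0.24 uM Alexa 594-labeled) in 100 mM sodium acetate pH 7 with 20 uM heparin, 6 hr at 37 C. ThT 30 uM added, 1 hr ambient; Alexa 594 FP and total fluorescence read at 555/632 nm.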
Hits are given with their value; n = inactive; u = inconclusive; x = no result given; ! = not confirmed by another sample; [ ] = another dose, or the depositor's remark. Unless noted, calls follow the shape of the dose curve; as a rule, active = well fitted curve in the direction sought with a large enough effect; inconclusive = small, poorly fitted or top-dose-only effect, or another doubt; inactive = no such curve, though single readings can be large; an effect the other way counts as inactive or inconclusive.

SMILES	KDM4E inh	TexasRed fluor	Tau fibril ThT	Tau fibril FP	TRb SRC2 PPI	Tau fluor cs
Oc1c(Cl)cccc1C=Nc1cc(C(F)(F)F)ccc1N1CCCC1	u	n	u	n	n	u
COc1cc(/C=N/Nc2ccccc2[N+](=O)[O-])cc(OC)c1O	n	n	n	n	n	n
Cc1ccc(Cl)cc1NC(=O)Cn1c(=O)c(CNc2ccccc2)cc2cc3c(cc21)OCCO3	x	n	u	n	n	u
Cc1c(Cl)cccc1NC(=O)CCS(=O)(=O)c1ccc(Br)s1	x	n	n	n	n	n
COc1ccc(-c2[nH]c(-c3ccc(C)cc3)nc2SCC(=O)NCc2ccco2)cc1OC	u	n	u	n	n	u
CC(C)c1ccc2oc(-c3cc(NC(=O)c4cccnc4)ccc3Cl)nc2c1	x	n	n	7.94µM	n	u
O=C(NC1(C(F)(F)F)N=C2SCCN2C1=O)c1ccccc1 (configuration not stated)	n	n	n	n	n	n
Cc1[nH][nH]c(=O)c1C(c1ccc(-c2ccc(Cl)c(C(=O)O)c2)o1)c1c(C)[nH][nH]c1=O	n	n	10µM	u	n	n
CCC(=O)N1CCc2cc(Br)cc(S(=O)(=O)N(CC)Cc3ccccc3)c21	x	n	n	n	n	n
COc1ccccc1NC(=O)COc1cc(Br)c(CNCCCN2CCOCC2)cc1OC	n	n	n	n	n	n
O=C(NCc1ccco1)c1ccc2c(c1)C(=O)c1ccccc1-2	n	n	13µM	u	n	n
N#Cc1c(-c2ccccc2)cc(-c2ccccc2)nc1SCC(O)CS(=O)(=O)Cc1ccc(Cl)cc1 (configuration not stated)	x	n	14µM	14µM	n	u
C/C=C\C1=C(CO)C(=O)[C@@H]2OC2C1=O (some centres not stated)	x	u	3.5µM	u	n[11.2 µM]	u
COc1ccc(Oc2cn[nH]c2-c2ccc(O)cc2O)cc1	n	n	n	u	n	u
Cc1cccn2cc(-c3c[nH]c4ccccc34)nc12	u	n	u	n	n	n
Cc1ccccc1NS(=O)(=O)c1ccc2[nH]c3c(c2c1)CCCCC3	x	n	n	n	n	14µM[quencher]
Cc1[nH]n(-c2ccccc2)c(=O)c1N=Nc1ccccc1	n	n	u	n	n	n
Cc1nc2ccccc2n1CC(O)COCC1CC=CCC1 (configuration not stated)	n	n	n	n	n	n
Cc1cc(/C=C2\SC(=S)NC2=O)c(C)[nH]1	n	u	16µM	n	u	u
O=C(Nc1ccc(N2CCCC2)cc1)C(Cl)c1ccccc1 (configuration not stated)	u	n	25µM	32µM	n	u
Cc1cccc(S(=O)(=O)c2cn(C)c3cc(N4CCN(c5ccccc5)CC4)c(F)cc3c2=O)c1	x	56µM[quencher]	n	n	u	n
COc1ccc(NCc2cc3ccc(OC)cc3n(CC(=O)Nc3cc(Cl)ccc3C)c2=O)cc1	x	n	n	u	n	u
CC(=O)N1C(=O)/C(=C2\SC(=S)N(NS(=O)(=O)c3ccc(C)cc3)C2=O)c2ccccc21	u	n	14.1µM	u	n	u
O=C(Nc1ccc(F)cc1F)c1csc(-c2cccs2)n1	n	n	n	n	n	n
Cc1cc(C=C2C(=O)c3ccccc3C2=O)c(C)n1-c1cccc(C(=O)O)c1	n	n	16µM	n	n	n
SMILES	KDM4E inh	TexasRed fluor	Tau fibril ThT	Tau fibril FP	TRb SRC2 PPI	Tau fluor cs
CC(=O)N1CCc2c(sc3c2c(=O)n(-c2cc(Cl)ccc2C)c(=O)n3Cc2ccccc2F)C1	x	n	n	n	n	n
O=C(Nc1nnc(S(=O)(=O)N2CCCCCC2)s1)c1ccccc1F	x	n	u	n	n	n
O=C(CC1SC(=Nc2ccccc2)N(CCc2c[nH]c3ccccc23)C1=O)Nc1ccccc1F (configuration not stated)	n	n	n	n	n	12.6µM[quencher]
O=C(COc1nsnc1N1CCOCC1)N/N=C/c1ccccc1O	u	n	n	n	n	n
COc1ccc2nc3cc(Cl)ccc3c(Nc3cc(C(C)C)c(O)cc3C)c2c1	u	n	5.01µM	u	n	7.08µM[quencher]
NC(=O)c1cc2c3ccccc3ccn2c1-c1ccccc1	u	n	14.1µM	u	n	14.1µM[quencher]
COc1ccc(-c2c(-c3ccc(OCC(=O)NN)cc3O)n[nH]c2C)cc1	u	n	n	n	n	n
O=C(CSc1nc2ncccc2[nH]1)c1cccc([N+](=O)[O-])c1	n	n	n	n	n	n
COc1cccc2c1C(=O)c1c(O)c3c(c(O)c1C2=O)C[C@](O)(C(=O)CO)C[C@@H]3O[C@H]1C[C@H](N)[C@@H](O)[C@H](C)O1	x	n	x	x	n	x
COC(c1ccccc1)c1nnc(CCC(=O)NCc2cccc(-n3cccn3)c2)o1 (configuration not stated)	n	n	n	n	n	n
Cc1cccc(N(CC(=O)NCCSc2ccccn2)S(=O)(=O)c2ccccc2)c1	n	n	n	n	n	n
COc1ccc(C(NC(C)=O)c2ccc3cccnc3c2O)c(OC)c1 (configuration not stated)	22µM	n	n	n	n	n
COc1cc(/C=N/NC(=S)NC2CC3CC2C2C=CCC32)ccc1O (configuration not stated)	n	n	u	n	n	11µM[quencher]
CCOC(=O)c1c(NC(=O)c2ccccc2Cl)sc2c1CCc1ccccc1-2	u	n	u	n	n	n
O=C(Nc1ccc(C(F)(F)F)cn1)Nc1cccs1	n	n	n	n	n	n
CCOC(=O)c1c(-c2ccc(F)cc2)csc1NC(=O)CCN1CCOCC1	25.1µM	n	n	n	n	n
CCOC(=O)c1c(C)oc2nc(C)nc(N3CCN(c4ccc(C)cc4C)CC3)c12	x	447µM[quencher]	n	n	n	n
COCCCNC(=S)N/N=C/c1ccccc1O	28µM	n	n	n	n	n
CC(=O)Nc1cccc(/C(C)=N/NC(=O)c2ccc(O)cc2)c1	n	n	n	n	n	n
NC(=S)N/N=C/c1ccc(-c2cc(Cl)ccc2Cl)o1	u	n	u	n	n	u
CCCn1nnnc1NC(=O)CSc1ccc(Cl)cc1	n	n	n	n	n	n
CC(C)Nc1cc(C(C)(C)C)nc2c(-c3ccccc3)cnn12	u	n	n	n	n	u

High-throughput results deposited in PubChem BioAssay by National Center for Advancing Translational Sciences (NCATS).
